{
  "source": "PubChem BioAssay AID1159580",
  "about": "(chemical genetic matrix, 2015)",
  "experiment": "chemical genetic growth profiling, strain panel (AID 1159580);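 further: tested at 20 µM; growth read once vehicle control cultures reached saturation at 30 °C; 1 = growth at the plate median or of vehicle wells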",
  "settings": "S. cerevisiae deletion strains, growth OD",
  "note": "The whole screen tested about 5,500 compounds, of which about 2,000 (36%) were called active. Not shown: some 18% with an inconclusive outcome. Some of the results follow. Unmarked numbers belong to inactive results. No stated cut-off is given here; in the data, active means normalized growth mostly below about 0.91 (no sharp cut-off); inconclusive means no clear call, values can overlap the other calls; inactive means mostly above about 0.92.",
  "data": [
    {"compound": "Nc1nccs1", "values": [
      {"measurement": "normalized growth", "setting": "locus YAL021C, strain ccr4, stronger effect = lower value", "result": 0.994},
      {"measurement": "normalized growth", "setting": "locus YAL026C, strain drs2, stronger effect = lower value", "result": 0.993},
      {"measurement": "normalized growth", "setting": "locus YAL030W, strain snc1, stronger effect = lower value", "result": 0.995},
      {"measurement": "normalized growth", "setting": "locus YBL061C, strain skt5, stronger effect = lower value", "result": 0.995},
      {"measurement": "normalized growth", "setting": "locus YBR009C, strain hhf1, stronger effect = lower value", "result": 0.987},
      {"measurement": "normalized growth", "setting": "locus YBR021W, strain FUR4, stronger effect = lower value", "result": 1.03},
      {"measurement": "normalized growth", "setting": "locus YBR023C, strain chs3, stronger effect = lower value", "result": 0.991},
      {"measurement": "normalized growth", "setting": "locus YBR171W, strain sec66, stronger effect = lower value", "result": 0.975},
      {"measurement": "normalized growth", "setting": "locus YBR229C, strain ROT2, stronger effect = lower value", "result": 0.949},
      {"measurement": "normalized growth", "setting": "locus YBR231C, strain swc5, stronger effect = lower value", "result": 0.973},
      {"measurement": "normalized growth", "setting": "locus YBR279W, strain paf1, stronger effect = lower value", "result": 1},
      {"measurement": "normalized growth", "setting": "locus YCL011C, strain gbp2, stronger effect = lower value", "result": 1.02},
      {"measurement": "normalized growth", "setting": "locus YCL016C, strain dcc1, stronger effect = lower value", "result": 0.989},
      {"measurement": "normalized growth", "setting": "locus YCL029C, strain bik1, stronger effect = lower value", "result": 0.98},
      {"measurement": "normalized growth", "setting": "locus YCL061C, strain MRC1, stronger effect = lower value", "result": 0.978},
      {"measurement": "normalized growth", "setting": "locus YCL069W, strain vba3, stronger effect = lower value", "result": 0.988},
      {"measurement": "normalized growth", "setting": "locus YCR088W, strain abp1, stronger effect = lower value", "result": 0.992},
      {"measurement": "normalized growth", "setting": "locus YDL005C, strain med2, stronger effect = lower value", "result": 0.985},
      {"measurement": "normalized growth", "setting": "locus YDL035C, strain GPR1, stronger effect = lower value", "result": 1.01},
      {"measurement": "normalized growth", "setting": "locus YDL040C, strain nat1, stronger effect = lower value", "result": 0.986},
      {"measurement": "normalized growth", "setting": "locus YDL074C, strain BRE1, stronger effect = lower value", "result": 0.96},
      {"measurement": "normalized growth", "setting": "locus YDL101C, strain DUN1, stronger effect = lower value", "result": 0.974},
      {"measurement": "normalized growth", "setting": "locus YDL134C, strain PPH21, stronger effect = lower value", "result": 0.983},
      {"measurement": "normalized growth", "setting": "locus YDL185W, strain tfp1, stronger effect = lower value", "result": 0.984},
      {"measurement": "normalized growth", "setting": "locus YDL192W, strain arf1, stronger effect = lower value", "result": 0.983},
      {"measurement": "normalized growth", "setting": "locus YDR001C, strain nth1, stronger effect = lower value", "result": 1},
      {"measurement": "normalized growth", "setting": "locus YDR069C, strain doa4, stronger effect = lower value", "result": 0.95},
      {"measurement": "normalized growth", "setting": "locus YDR101C, strain arx1, stronger effect = lower value", "result": 0.941},
      {"measurement": "normalized growth", "setting": "locus YDR137W, strain rgp1, stronger effect = lower value", "result": 0.998},
      {"measurement": "normalized growth", "setting": "locus YDR159W, strain sac3, stronger effect = lower value", "result": 0.953},
      {"measurement": "normalized growth", "setting": "locus YDR162C, strain NBP2, stronger effect = lower value", "result": 0.996},
      {"measurement": "normalized growth", "setting": "locus YDR195W, strain ref2", "result": 0.958},
      {"measurement": "normalized growth", "setting": "locus YDR297W, strain sur2, stronger effect = lower value", "result": 0.997},
      {"measurement": "normalized growth", "setting": "locus YDR318W, strain mcm21, stronger effect = lower value", "result": 0.989},
      {"measurement": "normalized growth", "setting": "locus YDR334W, strain swr1, stronger effect = lower value", "result": 0.997},
      {"measurement": "normalized growth", "setting": "locus YDR335W, strain msn5, stronger effect = lower value", "result": 0.978},
      {"measurement": "normalized growth", "setting": "locus YDR388W, stronger effect = lower value", "result": 0.991},
      {"measurement": "normalized growth", "setting": "locus YDR392W, strain spt3, stronger effect = lower value", "result": 0.945},
      {"measurement": "normalized growth", "setting": "locus YDR502C, strain sam2, stronger effect = lower value", "result": 0.983},
      {"measurement": "normalized growth", "setting": "locus YEL003W, strain gim4, stronger effect = lower value", "result": 0.997},
      {"measurement": "normalized growth", "setting": "locus YEL037C, strain rad23, stronger effect = lower value", "result": 0.987},
      {"measurement": "normalized growth", "setting": "locus YEL061C, strain CIN8 (second series), stronger effect = lower value", "result": 0.991},
      {"measurement": "normalized growth", "setting": "locus YEL061C, strain CIN8, stronger effect = lower value", "result": 0.984},
      {"measurement": "normalized growth", "setting": "locus YER015W, strain faa2, stronger effect = lower value", "result": 0.991},
      {"measurement": "normalized growth", "setting": "locus YER016W, strain bim1, stronger effect = lower value", "result": 1.01},
      {"measurement": "normalized growth", "setting": "locus YER110C, stronger effect = lower value", "result": 0.986},
      {"measurement": "normalized growth", "setting": "locus YER111C, strain swi4, stronger effect = lower value", "result": 0.986},
      {"measurement": "normalized growth", "setting": "locus YER155C, strain BEM2 (second series), stronger effect = lower value", "result": "0.841 (active)"},
      {"measurement": "normalized growth", "setting": "locus YER155C, strain BEM2, stronger effect = lower value", "result": 1},
      {"measurement": "normalized growth", "setting": "locus YER167W, strain BCK2, stronger effect = lower value", "result": 0.995},
      {"measurement": "normalized growth", "setting": "locus YFR010W, strain ubp6, stronger effect = lower value", "result": 0.991},
      {"measurement": "normalized growth", "setting": "locus YGL078C, strain dbp3, stronger effect = lower value", "result": 1.01},
      {"measurement": "normalized growth", "setting": "locus YGL086W, strain mad1, stronger effect = lower value", "result": 0.953},
      {"measurement": "normalized growth", "setting": "locus YGL167C, strain pmr1, stronger effect = lower value", "result": 0.981},
      {"measurement": "normalized growth", "setting": "locus YGL173C, strain kem1, stronger effect = lower value", "result": 0.99},
      {"measurement": "normalized growth", "setting": "locus YGL227W, strain vid30, stronger effect = lower value", "result": 0.991},
      {"measurement": "normalized growth", "setting": "locus YGL240W, strain doc1, stronger effect = lower value", "result": 0.96},
      {"measurement": "normalized growth", "setting": "locus YGL248W, strain PDE1, stronger effect = lower value", "result": 0.974},
      {"measurement": "normalized growth", "setting": "locus YGL253W, strain hxk2, stronger effect = lower value", "result": 1.01},
      {"measurement": "normalized growth", "setting": "locus YGR135W, strain pre9, stronger effect = lower value", "result": 1.06},
      {"measurement": "normalized growth", "setting": "locus YGR229C, strain SMI1, stronger effect = lower value", "result": 1.01},
      {"measurement": "normalized growth", "setting": "locus YGR252W, strain gcn5, stronger effect = lower value", "result": 1.09},
      {"measurement": "normalized growth", "setting": "locus YHR013C, strain ard1, stronger effect = lower value", "result": 1.02},
      {"measurement": "normalized growth", "setting": "locus YHR027C, strain rpn1, stronger effect = lower value", "result": 0.994},
      {"measurement": "normalized growth", "setting": "locus YHR030C, strain SLT2, stronger effect = lower value", "result": 1},
      {"measurement": "normalized growth", "setting": "locus YHR079C, strain IRE1 (second series), stronger effect = lower value", "result": 0.989},
      {"measurement": "normalized growth", "setting": "locus YHR094C, strain hxt1, stronger effect = lower value", "result": 0.984},
      {"measurement": "normalized growth", "setting": "locus YHR129C, strain ARP1, stronger effect = lower value", "result": 0.987},
      {"measurement": "normalized growth", "setting": "locus YHR142W, strain chs7, stronger effect = lower value", "result": 1.02},
      {"measurement": "normalized growth", "setting": "locus YHR200W, strain rpn10, stronger effect = lower value", "result": 0.984},
      {"measurement": "normalized growth", "setting": "locus YIL066C, strain RNR3, stronger effect = lower value", "result": 0.953},
      {"measurement": "normalized growth", "setting": "locus YIL073C, strain SPO22, stronger effect = lower value", "result": 1.04},
      {"measurement": "normalized growth", "setting": "locus YIL125W, strain kgd1, stronger effect = lower value", "result": 0.989},
      {"measurement": "normalized growth", "setting": "locus YIR030C, strain dcg1, stronger effect = lower value", "result": 0.988},
      {"measurement": "normalized growth", "setting": "locus YJL092W, strain hpr5, stronger effect = lower value", "result": 0.969},
      {"measurement": "normalized growth", "setting": "locus YJL095W, strain BCK1 (second series), stronger effect = lower value", "result": 0.998},
      {"measurement": "normalized growth", "setting": "locus YJL095W, strain BCK1, stronger effect = lower value", "result": 0.934},
      {"measurement": "normalized growth", "setting": "locus YJL115W, strain asf1, stronger effect = lower value", "result": 0.998},
      {"measurement": "normalized growth", "setting": "locus YJL129C, strain trk1, stronger effect = lower value", "result": 0.978},
      {"measurement": "normalized growth", "setting": "locus YJL134W, strain LCB3, stronger effect = lower value", "result": 0.99},
      {"measurement": "normalized growth", "setting": "locus YJL154C, strain vps35, stronger effect = lower value", "result": 0.993},
      {"measurement": "normalized growth", "setting": "locus YJL164C, strain tpk1, stronger effect = lower value", "result": 0.997},
      {"measurement": "normalized growth", "setting": "locus YJL166W, strain qcr8, stronger effect = lower value", "result": 0.961},
      {"measurement": "normalized growth", "setting": "locus YJL168C, strain set2, stronger effect = lower value", "result": 0.988}
    ]}
  ]
}
